Reference: the supplement of paper PMC10981050
Where “and” joins values, the source holds several entries; their conditions need not be identical. Identical values can stand only once. Counter-ions that a name gives are not always drawn.

Tests used:
Test in all cases: cell viability relative to vehicle control; higher = less cytotoxic
Conditions in all cases: 10 µM
[1] = test system: K562
In short: (§1)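 Mutant clones made by CRISPR editing and their isogenic wild-type counterparts, from four leukaemia lines, were exposed to a single 10 µM dose of each library compound for 48 h. The supernatant was then removed and CellTiter-Glo luminescence was read. Viability was reported as percent of the on-plate vehicle control.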

[2] = test system: MARIMO
In short: as §1

[3] = test system: MOLM14
In short: as §1

[4] = test system: OCI-AML2
In short: as §1

| SMILES | cell viability ([1]; SRSF2 genotype: SRSF2 P95H/wt) | cell viability ([1]; SRSF2 genotype: SRSF2 wt/wt) [%] | cell viability ([2]; SRSF2 genotype: SRSF2 P95H/wt) [%] | cell viability ([2]; SRSF2 genotype: SRSF2 wt/wt) [%] | cell viability ([3]; SRSF2 genotype: SRSF2 P95H/wt) [%] | cell viability ([3]; SRSF2 genotype: SRSF2 wt/wt) [%] | cell viability ([4]; SRSF2 genotype: P95H/wt) [%] | cell viability ([4]; SRSF2 genotype: wt/wt) [%] |
| --- | --- | --- | --- | --- | --- | --- | --- | --- |
| COc1cc(C(=O)O)cc(OC)c1OC [Gallic acid trimethyl ether] | 106% and 110% | 101 | 102 | 106 | 105 | 106 | 99.2 | 109 |
| C[C@H]1CC[C@@H]2N(C1)C[C@H]1[C@@H]3C[C@H]4[C@@H](CC(=O)[C@H]5C[C@@H](O)CC[C@@]54C)[C@@H]3CC[C@H]1[C@]2(C)O [Imperialine] | 112% and 97.8% | 109 | 103 | 101 | 105 | 106 | 101 | 107 |
| CC(C)N(CCNC(=O)CN1CCCC1=O)C(C)C [Pramiracetam] | 96.6% and 106% | 104 | 98.4 | 111 | 107 | 102 | 98.1 | 105 |
| COc1c(C)c(O)cc2[o+]c(-c3ccccc3)ccc12.[O-][Cl+3]([O-])([O-])[O-] [Dracohodin perochlorate] | 80.8% and 78.3% | 77.4 | 80.1 | 86.8 | 80.1 | 82.3 | 83.6 | 84.1 |
| CC(=O)O[C@H]1C[C@@H]2CC[C@@H]3[C@H](CC[C@@]4(C)[C@H]3C[C@H]([N+]3(C)CCCCC3)[C@@H]4OC(C)=O)[C@@]2(C)C[C@@H]1[N+]1(C)CCCCC1 [Pancuronium dibromide] | 101% and 96.7% | 91.6 | 96 | 99.3 | 103 | 102 | 97.4 | 101 |
| Cc1cccc([C@H](C)c2c[nH]cn2)c1C [Dexmedetomidine] | 97.4% and 102% | 98.5 | 95.6 | 101 | 105 | 102 | 114 | 95.9 |
| CC(=O)Nc1ccc(Cc2ccc(NC(C)=O)cc2)cc1 | 104% and 107% | 107 | 105 | 106 | 106 | 104 | 104 | 113 |
| COC(=O)Nc1nc2ccccc2[nH]1 [Carbendazim] | 35% and 44.4% | 51.9 | 36.2 | 31.8 | 58.5 | 49 | 60.5 | 52.2 |
| ClCCN(Cc1ccccc1)Cc1ccccc1 [Dibenamine Hydrochloride] | 103% and 95.7% | 91.5 | 94.9 | 104 | 94.8 | 103 | 83.5 | 89.3 |
| Cc1cc2c(C(C)C)c(O)c(O)c(C=O)c2c(O)c1-c1c(C)cc2c(C(C)C)c(O)c(O)c(C=O)c2c1O | 2.58% and 2.65% | 13.3 | 11.7 | 15.4 | 0.51 | 1.24 | 0.59 | 1.12 |
| Cl[TeH]1(Cl)(Cl)OCCO1.N | 86.8% and 76.3% | 75 | 78 | 83.5 | 71.3 | 74.3 | 76.1 | 84.1 |
| O=C1C=CC[C@@H]2[C@H]3CCCN4CCC[C@@H](CN12)[C@@H]34 [Sophocarpine] | 103% and 107% | 102 | 108 | 111 | 106 | 106 | 98.4 | 108 |
| N[C@@H]1C[C@H]1c1ccccc1 [Tranylcypromine (2-PCPA) HCl] | 109% and 112% | 115 | 98 | 107 | 97.7 | 97.5 | 94.1 | 85 |
| COP(=O)(OC)SCn1c(=O)oc2cc(Cl)cnc21 [Azamethiphos] | 55.4% and 71.8% | 78.9 | 48.4 | 58.3 | 93.3 | 107 | 110 | 106 |
| CCC(COC(=O)c1cc(OC)c(OC)c(OC)c1)(c1ccccc1)N(C)C (stereo not drawn) [Trimebutine] | 94.7% and 99.7% | 97.2 | 87.4 | 109 | 97.9 | 104 | 92.5 | 97.8 |
| C/C(O)=C(\C#N)C(=O)Nc1cc(Br)ccc1Br | 88.8% and 87.1% | 89.1 | 88.4 | 96.5 | 78.9 | 93.7 | 86.1 | 87.7 |
| CCCCCc1cc(O)cc(O)c1 [Olivetol] | 102% and 99.9% | 110 | 87.2 | 96.8 | 101 | 107 | 111 | 112 |
| N#CC(C#N)=NNc1ccc(OC(F)(F)F)cc1 | 16.2% and 15.8% | 19.2 | 31.8 | 28 | 14.5 | 11.2 | 2.85 | 8.68 |
| CCCCCCC(=O)O[C@H]1CC[C@H]2[C@@H]3CCC4=CC(=O)CC[C@]4(C)[C@H]3CC[C@]12C [Testosterone Enanthate] | 91.4% and 86% | 88.5 | 66.5 | 61.8 | 50.1 | 20.5 | 23.7 | 25.8 |
| CC(=O)OC1CN2CCC1CC2 (stereo not drawn) [Aceclidine HCl] | 99.8% and 104% | 100 | 104 | 112 | 104 | 106 | 102 | 105 |
| CCC(C)C(=O)O[C@@H]1[C@@H](OC(C)=O)[C@]2(C)[C@H](C(C)=O)CC[C@@]23O[C@]32CC[C@H]3C[C@@H](O[C@H]4C[C@@H](OC)[C@H](O[C@@H]5O[C@H](C)[C@@H](O)[C@@H](OC)[C@H]5O)[C@@H](C)O4)CC[C@]3(C)[C@@H]12 (stereo partly drawn) [Tenacissoside H] | 89.8% and 95.2% | 97.7 | 96.9 | 93.2 | 94.6 | 93.4 | 98.9 | 96.7 |

| SMILES | cell viability ([1]; SRSF2 genotype: SRSF2 P95H/wt) | cell viability ([1]; SRSF2 genotype: SRSF2 wt/wt) [%] | cell viability ([2]; SRSF2 genotype: SRSF2 P95H/wt) [%] | cell viability ([2]; SRSF2 genotype: SRSF2 wt/wt) [%] | cell viability ([3]; SRSF2 genotype: SRSF2 P95H/wt) [%] | cell viability ([3]; SRSF2 genotype: SRSF2 wt/wt) [%] | cell viability ([4]; SRSF2 genotype: P95H/wt) [%] | cell viability ([4]; SRSF2 genotype: wt/wt) [%] |
| --- | --- | --- | --- | --- | --- | --- | --- | --- |
| CN1C(=O)COc2c(C(=O)NC3CN4CCC3CC4)cc(Cl)cc21 (stereo not drawn) [Azasetron HCl] | 96.6% and 91.5% | 94.9 | 92.8 | 98.7 | 90.5 | 97.3 | 95.9 | 94.7 |
| CC[C@@H](C(N)=O)N1CCCC1=O [Levetiracetam] | 110% and 104% | 102 | 102 | 109 | 101 | 108 | 106 | 106 |
| O=C1CCC[C@@H]2[C@H]3CCCN4CCC[C@H](CN12)[C@@H]34 [Sophoridine] | 104% and 100% | 105 | 108 | 113 | 103 | 108 | 100 | 101 |
| CC[N+](C)(CC)CCOC(=O)C(O)(c1ccccc1)c1ccccc1 [Methylbenactyzine Bromide] | 95.9% and 96.8% | 100 | 97.7 | 104 | 96.1 | 102 | 97.7 | 91 |
| CC(=O)Nc1ccc(OC[C@](C)(O)C(=O)Nc2ccc([N+](=O)[O-])c(C(F)(F)F)c2)cc1 [Andarine (GTX-007)] | 103% and 99% | 107 | 98.4 | 105 | 106 | 105 | 97.1 | 95.8 |
| CN1CC=C(c2ccccc2)CC1 [MPTP hydrochloride] | 100% and 99.7% | 102 | 107 | 111 | 103 | 105 | 92.5 | 108 |
| CC[C@]12C=CCN3CC[C@]4(C(=C(C(=O)OC)C1)Nc1ccccc14)[C@@H]32 [Tabersonine hydrochloride] | 18.2% and 28.9% | 32.3 | 13 | 13.8 | 3.62 | 1.08 | 8.35 | 13.7 |
| CC(C)(C)c1cc(C=C(C#N)C#N)cc(Br)c1O | 84.3% and 86.2% | 78 | 94.2 | 99.3 | 93.5 | 100 | 80.5 | 89.6 |
| CCC1(c2cccc(O)c2)CCCCN(C)C1 (stereo not drawn) [Meptazinol HCl] | 96.2% and 101% | 100 | 91 | 93.7 | 103 | 98.1 | 96.4 | 92.4 |
| CN(C)[C@@H]1C(=O)C(C(N)=O)=C(O)[C@@]2(O)C(=O)C3=C(O)c4c(O)cccc4[C@@](C)(O)[C@H]3[C@H](O)[C@@H]12 [Oxytetracycline dihydrate] | 98.3% and 102% | 101 | 104 | 100 | 97.6 | 103 | 103 | 92.6 |
| O=c1ccc2cc(O[C@@H]3O[C@H](CO)[C@@H](O)[C@H](O)[C@H]3O)c(O)cc2o1 [Aesculin (Esculin)] | 104% and 98.9% | 100 | 96.9 | 97.7 | 101 | 99.7 | 95.1 | 93.3 |
| C[C@]12CCC(=O)C[C@@H]1CC[C@@H]1[C@@H]2CC[C@]2(C)[C@@H](O)CC[C@@H]12 [Dihydrotestosterone (DHT)] | 97% and 97.8% | 97.7 | 95.3 | 109 | 93.9 | 102 | 96.5 | 101 |
| C[C@@H]1CC[C@@]2(OC1)O[C@H]1C[C@H]3[C@@H]4CC=C5C[C@@H](O[C@@H]6O[C@H](CO)[C@@H](O[C@@H]7O[C@@H](C)[C@H](O)[C@@H](O)[C@H]7O)[C@H](O)[C@H]6O[C@@H]6O[C@@H](C)[C@H](O)[C@@H](O)[C@H]6O)CC[C@]5(C)[C@H]4CC[C@]3(C)[C@H]1[C@@H]2C [Dioscin (Collettiside III)] | 0.8% and 0.73% | 0.55 | 1.89 | 0.64 | 0.47 | 0.55 | 0.51 | 0.51 |
| CC(C)c1cc2c(c(O)c1O)[C@@]1(C(=O)O)CCCC(C)(C)[C@@H]1CC2 [Carnosic acid] | 70.2% and 83.7% | 86.6 | 41.8 | 5.17 | 43.8 | 41.1 | 33.2 | 27.1 |
| O=C(NCC1CCOCC1)c1cnc(Nc2ccc(Cl)cc2Cl)nc1C(F)(F)F | 95% and 97.7% | 98 | 93.5 | 104 | 103 | 104 | 98.5 | 102 |
| CN1[C@@H]2CC[C@H]1C[C@@H](OC(=O)C(CO)c1ccccc1)C2 (stereo partly drawn) [Atropine sulfate monohydrate] | 93.4% and 94.7% | 100 | 104 | 112 | 100 | 105 | 100 | 99.6 |
| CC(=O)O[C@H]1CC[C@H]2[C@@H]3CCC4=CC(=O)CCC4=C3C=C[C@]12C [Trenbolone acetate] | 98.4% and 111% | 98.9 | 87.2 | 96 | 83 | 102 | 114 | 101 |
| COc1ccc(C(=O)N2CCCC2=O)cc1 [Aniracetam] | 105% and 106% | 110 | 107 | 109 | 110 | 109 | 118 | 106 |
| O=C/C=C/c1ccccc1 [Cinnamaldehyde] | 97.5% and 92.8% | 94.3 | 92 | 95.3 | 96.1 | 98.9 | 102 | 102 |
| CN(C)Cc1c[nH]c2ccccc12 [Gramine] | 101% | 100 | 102 | 102 | 99.6 | 100 | 102 | 98.9 |
